# Screening data: PubChem, National Center for Advancing Translational Sciences (NCATS)
# TDP1 cell CPT – growth inhibition of DT40 Tdp1-/-;hTDP1 cells with camptothecin (screen for TDP1 inhibitors); chicken DT40 Tdp1-/-;hTDP1 cells + 20 nM CPT, ATP luminescence, 48 h; AID 686979; 420,000 compounds, 12% hits; Potency, µM (series often up to 46.2 µM), inactives show at the top dose activity change, negative = growth inhibition, hits mostly inhibitors; also: potency is read from the fitted curve at half-maximal effect; nearly all actives have a fitted effect of over 55% in size
#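 Cell growth measured by CellTiter-Glo luminescence after a minimum 48 h, 37 C compound exposure with 20 nM CPT in Tdp1-knockout DT40 cells stably expressing hTDP1, seeded 400/well; qHTS titration format.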
# HT1080-NT tox – kills 2HG-producing HT-1080-NT fibrosarcoma cells; HT-1080-NT fibrosarcoma viability, CellTiter-Glo ATP luminescence, 48 h; 360,000 compounds, 1.6% hits; Potency, µM (titrated, usually from 46.1 µM), without a hit: at the highest dose activity, negative = less viability, usual class: cytotoxic;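 also: NT is the 2HG producing partner of a matched IDH1 knockdown line; potency is read from the fitted curve at half-maximal effect; 0% = DMSO-treated cells and -100% = media-only wells without cells; nearly all actives have a fitted effect of over 55% in size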
#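 Luminescent CellTiter-Glo readout after 48 hours of compound exposure at 37 degrees C defined viability of HT-1080-NT cells. Activity was normalized to DMSO wells and cell-free media wells; concentration-response curves were fitted and assigned curve classes.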
# TDP1 cell noCPT – qHTS for Inhibitors of human tyrosyl-DNA phosphodiesterase 1 (TDP1): qHTS in cells in absence of CPT | AID 686978, 2013 | Potency, µM (titrated, usually from 46.2 µM), inactives show at the highest dose activity change, negative = growth inhibition, actives largely listed as inhibitors | DT40 Tdp1-/- hTDP1 cells, no CPT, ATP luminescence, 48 h | 420,000 compounds, 15% hits; also: potency is read from the fitted curve at half-maximal effect; nearly all actives have a fitted effect of over 55% in size
#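 Chicken DT40 Tdp1-/- cells complemented with human TDP1, screened without camptothecin (DMSO vehicle only), 400 cells/well. Compounds pin-transferred, cells incubated at 37 °C for at least 48 hr. Growth read as ATP-dependent luminescence (CellTiter-Glo, 30 min at RT).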
# IL1B secr inh – inhibitors of inflammasome signaling (IL-1 beta secretion) | 360,000 compounds, 4.7% hits | activity change, % at 57.5 µM | THP-1 LPS/ATP IL-1B secretion, AlphaLISA, 16 h; stronger effect = lower value; in the data active = activity change below about -50%; inconclusive = mostly about -30% to -49%
#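 THP-1 cells pretreated 1 hr with compounds (up to 57.5 uM final), then stimulated with LPS (250 ng/mL final) plus ATP (1.25 mM final); secreted IL-1B measured by AlphaLISA after 16 hr, decreased signal indicating inhibition.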
# HT1080 IDH1KD tx – kills HT-1080 cells with IDH1 knockdown; HT-1080 IDH1 knockdown viability, ATP luminescence, 48 h; Potency, µM (top dose mostly 46.1 µM), for the others: at the top dose activity, negative = toxicity, most hits filed as cytotoxic; 360,000 compounds, 2% hits; AID 686971;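 also: potency is read from the fitted curve at half-maximal effect; 0% = DMSO wells and -100% = cell-free medium wells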
#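 Knockdown cells (IDH1KD HT-1080) received compounds 2 h after plating at 750 cells/well and were kept 48 h at 37 °C in 5% FBS RPMI. A CellTiter-Glo luminescence read gave % activity for curve fitting.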
# The depositor's hits bear a star; ? = inconclusive; · = no result given; [ ] = dose if it differs, or a comment. Most compounds without a hit are left out; they make up all but 19% or so of the library. Unless noted, calls follow the shape of the dose curve; as a rule, active = well fitted curve in the direction sought with a large enough effect; inconclusive = small, poorly fitted or top-dose-only effect, or another doubt; inactive = no such curve, though single readings can be large; an effect the other way counts as inactive or inconclusive. Unless noted, % is scaled to controls: 0 for no effect and ±100 for the full control effect.
SMILES,TDP1 cell CPT,HT1080-NT tox,TDP1 cell noCPT,IL1B secr inh,HT1080 IDH1KD tx
CCOc1ccc(C(=O)Nc2cccc(NC(=O)c3ccc(C(C)(C)C)cc3)c2)cc1Br,?,·,5.8µM*,·,·
CCOc1ccc(OCc2ccc(C(=O)NCc3ccncc3)o2)cc1,16µM*,-15%,-30%,?,3%
O=C(CCc1ccc(O)c(O)c1)N/N=C/c1ccc2c(c1)OCO2,?,-1%,?,-8,-24%
CCN(c1ccc(NC(=O)COC(=O)/C=C/c2ccco2)cc1)C(C)C,26µM*,0%,18µM*,-2,0%
CNC(=O)COc1ccccc1C(=O)Nc1ccc2c(c1)oc1ccccc12,-29%,-22%,?,-69*,?
O=C(COc1ccccc1[N+](=O)[O-])Nc1cccc(S(=O)(=O)N2CCCC2)c1,23µM*,8%,21µM*,-1,8%
CC(C)c1nnc(NC(=O)CCC(=O)N2CCN(c3ccccc3F)CC2)s1,-16%,-2%,10%,1,6%
C=CCNC(=O)NC(=O)COC(=O)[C@H](C)NS(=O)(=O)c1c(C)c(C)cc(C)c1C,0%,0%,-7%,4,5%
Cc1ccccc1CN1C(=O)C(O)(CC(=O)c2cccc(Br)c2)c2ccccc21 (stereo not drawn),-81%,·,5.2µM*,·,·
CCOc1ccc(-c2cn3c(n2)sc2cc(C(=O)NC4CCCc5ccccc54)ccc23)cc1 (stereo not drawn),12µM*,·,5.2µM*,·,·
N#C/C(=C\c1cccc([N+](=O)[O-])c1)C(=O)NCc1cccnc1,21µM*,6%,21µM*,13,7%
CCc1ccccc1NC(=O)c1ccc2c(c1)nnn2C1CCCC1,26µM*,·,?,·,·
O=C(O)c1cc(S(=O)(=O)N2CCCCC2)ccc1Cl,-1%,13%,4%,-3,17%
Cc1ccc(-c2nc3cc(Cl)ccc3o2)cc1NC(=O)c1cc2ccccc2o1,0%,·,-24%,·,·
CC(OCC(O)CN(C)Cc1nc2ccccc2c(=O)[nH]1)c1ccc(Cl)cc1 (stereo not drawn),18µM*,-10%,?,?,?
Cc1cc(C(C)(C)C)cc(C)c1C[n+]1ccc2ccccc2c1,0.41µM*,?,0.23µM*,-52*,?
CC(=O)N1CCc2cc(CNS(=O)(=O)c3cccs3)ccc21,0%,·,-1%,·,·
CCS(=O)(=O)c1ccccc1C(=O)Nc1ccc(-c2nc3ccccc3s2)cc1,?,·,15µM*,·,·
CCOc1ccc2nc(NC(=O)c3cnccn3)sc2c1,23µM*,15%,23µM*,-16,8%
O=S1(=O)N[C@H](Cc2ccccc2)COc2cccc(N3CCSCC3)c21,-21%,?,-12%,-9,-20%
C[C@H]1CN([C@@H](C)CO)C(=O)Cc2cc(NC(=O)Nc3ccccc3)ccc2O[C@H]1CN(C)Cc1ccccc1,21µM*,-24%,21µM*,-72*,?
Cc1ccc(Cl)cc1Nc1sc(C(=O)c2ccccc2)c(N)c1S(=O)(=O)c1ccccc1,-25%,·,?,·,·
CSc1ccccc1NC(=O)c1ccccn1,1.3µM*,5%,2.1µM*,-22,5%
O=C(CCN1C(=O)C2C3C=CC(C3)C2C1=O)NCCc1ccccc1 (stereo not drawn),?,13%,26µM*,26,17%
CN(C)c1cc[n+](CC(=O)c2ccc(Br)cc2)cc1,16µM*,-13%,?,16,-1%
SMILES,TDP1 cell CPT,HT1080-NT tox,TDP1 cell noCPT,IL1B secr inh,HT1080 IDH1KD tx
CCN(CC)CCNC(C(=O)OCCC(C)C)c1ccccc1 (stereo not drawn),9.4µM*,·,5.3µM*,·,·
C/C(=N/NC(=O)c1ccncc1)c1ccccc1,4%,11%,-5%,0,22%
CCCCNC(=O)c1onc(CSc2cc(C)cc(C)c2)c1C(=O)NCCCC,?,4%,-18%,-2,8%
Cn1c(/C(C#N)=C(\O)c2ccc(Br)s2)nc2ccccc21,22%,-1%,?,41,0%
CCOC(=O)c1c(NC(=O)c2ccc(S(=O)(=O)N3CCC(C)CC3)cc2)sc2c1CCN(CC)C2,13µM*,·,21µM*,·,·
CC(=O)Nc1cc(-c2ccccc2Cl)cn2c(-c3ccc(S(C)(=O)=O)cc3)cnc12,?,?,?,-50*,-20%
CCOC(=O)C1CCCN(CCC(=O)Nc2ccc(OC)cc2OC)C1 (stereo not drawn),8%,·,-1%,·,·
COc1cccc(Cn2cc(C)cc(NC(=O)NCc3ccccc3)c2=O)c1,0%,4%,3%,16,-17%
Cc1ccc(NC(=O)c2c(C)oc3ncn(C)c(=O)c23)cc1F,?,·,18µM*,·,·
COc1ccc(C(O)c2nc3ccccc3n2C)cc1OC (stereo not drawn),9.2µM*,?,12µM*,1,-29%
COc1ccc(-c2nnc(SCC(=O)Nc3cccc(C(F)(F)F)c3)nc2-c2ccc(OC)cc2)cc1,?,·,18µM*,·,·
CCCN1CNc2c(c(=O)[nH]c(=S)n2CCc2cccc(Cl)c2Cl)C1,?,-20%,10µM*,·,-17%
CC(=O)NCCC1CCCCN1C(=O)c1cc(COc2cc(C)ccc2C)on1 (stereo not drawn),-14%,18%,-24%,-8,1%
COc1ccc(-c2c(C#N)c(SCc3c(C)noc3C)nc3c2C(=O)CC(C)(C)C3)cc1,-12%,-5%,-24%,66,1%
Cc1cc(CNC[C@H]2O[C@@H](n3cnc(C(N)=O)n3)[C@H](O)[C@@H]2O)c(C)n1-c1cccnc1,8%,2%,-14%,7,0%
CCCNC(=O)c1ccc2c(c1)ncn2-c1ccccc1OC,3%,26%,?,20,22%
CCOc1cc(/C=C2\SC(=NC)N(C)C2=O)c(Br)cc1OC(C)=O,?,13%,21µM*,15,4%
CCCS(=O)(=O)NC(=O)C1(C)CCN(C(=O)c2cc(F)ccc2C)C1 (stereo not drawn),-5%,21%,-8%,23,10%
CC(C)CNC(=O)c1cccc(NC(=O)c2ccc(Cl)c([N+](=O)[O-])c2)c1,21µM*,-3%,21µM*,-112*,0%
COc1ccc(-n2nc(C(=O)N3CCCCC3)c3c4ccccc4n(C)c3c2=O)cc1Cl,4.1µM*,·,16µM*,·,·
O=S1(=O)CC(N2CCN(Cc3ccccc3F)CC2)CN1Cc1cn(Cc2ccc(F)cc2)nn1 (stereo not drawn),-16%,-7%,?,-16,?
